15-hLO-2 inh: 15-hLO-2 (ALOX15B) enzyme inhibition; purified 15hLO-2, xylenol orange hydroperoxide absorbance; actives 0.56% (n = 110,000); O15296; Potency, µM (titrated, usually from 57.1 µM), usual class: inhibitors; note: nearly all actives have a fitted effect of over 60% in size
Target sequence (O15296 whole entry, looked up): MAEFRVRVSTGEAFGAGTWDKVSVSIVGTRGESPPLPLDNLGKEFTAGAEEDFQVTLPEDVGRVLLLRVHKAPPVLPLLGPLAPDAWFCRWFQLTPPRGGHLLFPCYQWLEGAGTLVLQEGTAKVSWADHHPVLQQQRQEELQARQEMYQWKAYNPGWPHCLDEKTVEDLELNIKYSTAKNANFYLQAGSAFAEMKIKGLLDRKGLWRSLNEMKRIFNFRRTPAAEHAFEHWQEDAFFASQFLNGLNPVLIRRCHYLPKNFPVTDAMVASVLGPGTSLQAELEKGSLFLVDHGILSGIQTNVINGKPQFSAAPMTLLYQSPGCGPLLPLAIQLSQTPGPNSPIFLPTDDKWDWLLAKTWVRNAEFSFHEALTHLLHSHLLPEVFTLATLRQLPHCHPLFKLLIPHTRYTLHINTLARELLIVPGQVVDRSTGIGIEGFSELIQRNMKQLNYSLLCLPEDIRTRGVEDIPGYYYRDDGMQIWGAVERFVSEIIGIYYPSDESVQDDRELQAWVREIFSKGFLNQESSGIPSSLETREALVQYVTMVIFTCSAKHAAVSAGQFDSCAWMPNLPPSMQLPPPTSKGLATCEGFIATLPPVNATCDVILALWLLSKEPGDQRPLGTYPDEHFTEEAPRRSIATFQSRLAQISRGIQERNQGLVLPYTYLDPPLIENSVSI
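Purified human 15hLO-2 (50 nM) preincubated 15 min with compound, then 45 uM arachidonic acid for 90 min at RT in 25 mM Hepes pH 7.5, 0.01% Triton X-100. Hydroperoxide detected by Fe-xylenol orange; 573/405 nm absorbance ratio.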
PNC assembly inh: blocks assembly of the perinucleolar compartment. PC3M PTB-GFP, PNC prevalence imaging, 16 h; stronger effect = lower value. activity change (PNC), negative = inhibition, % at 10 µM. actives 3.1% (n = 140,000);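 active = readout at or below -70, meaning at least 70% loss of cells showing the perinucleolar compartment, a nuclear body marking cancer cells; inconclusive = readout between -30 and a set limit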
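Compounds are pinned in duplicate onto adhered PC3M cells stably expressing GFP-tagged PTB and incubated 16 h at 37 C. Cells are then fixed, nuclei stained with Hoechst, and PNC-positive cells counted.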
12-hLO inh: blocks human 12-lipoxygenase activity; P18054; AID 1452; actives 0.12% (n = 150,000); Potency, µM (series often up to 57.1 µM), most hits filed as inhibitors; purified 12-hLO, xylenol orange hydroperoxide absorbance; note: nearly all actives have a fitted effect of over 55% in size
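Lipoxygenase turnover measured by absorbance at 573 and 405 nm after Fe-XO development. Human 12hLO 150 nM, arachidonate 40 uM, pH 7.0 Hepes buffer with detergent; 15 min compound preincubation, 30 min reaction.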
A number is an active result; n = inactive; u = inconclusive; x = no result given; [ ] = dose if it differs, or a comment. Rows were chosen to be rich in hits. Some 3.1% of all compounds tested hit in one or more screens of this group. Unless noted, calls come from the whole dose curve; as a rule, active = well fitted curve in the direction sought with a large enough effect; inconclusive = small, poorly fitted or top-dose-only effect, or another doubt; inactive = no such curve, though single readings can be large; an effect the other way counts as inactive or inconclusive.

SMILES	15-hLO-2 inh	PNC assembly inh	12-hLO inh
CC1CCN(CCc2nc3cc(NC(=O)Nc4ccccc4)ccc3n2C)CC1	n	n	n
O=C(O)Cc1c[nH]c2ccc(F)cc12	n[11.4 µM]	x	n[11.4 µM]
CCOc1cc(/C=C2/C(=O)N(c3ccccc3)N=C2C)ccc1OC(=O)c1cccs1	u	n	n
COCCn1nnnc1CN1CCOCC1	n	n	n
O=C(CNC(=O)c1ccco1)OC(C(=O)c1ccccc1)c1ccccc1 (centres undefined)	x	n	n
CS(=O)(=O)N1CCC2(CCCN(c3ccncc3)C2)CC1	n	x	n
CCCCCCc1nc2ccccc2c(=O)n1NC(=O)c1c(O)c2c(n(CC(C)C)c1=O)CCCC2	n	u	n
O=C(NC(=S)N1CCN(c2ccc(Cl)cc2[N+](=O)[O-])CC1)c1ccco1	x	-81	n
CCN(CC)C(=O)C1CCCc2c1[nH]c1ccc(Cl)cc21 (centres undefined)	x	-93	n
CC(C)CSc1nc2c(c(=O)[nH]c(=O)n2C)n1CCc1ccccc1	n	n	n
Cc1nc2cc(NC(=O)N3CCCCC3)ccc2n1C	x	-119	n
CCOc1cc(NC(=S)Nc2cccc(OC)c2)c(OCC)cc1NC(=O)c1ccc(C)cc1	u	n	n
O=C(Cc1nc(-c2ccc([N+](=O)[O-])cc2)cs1)Nc1ccccc1	u	-100	n
Cc1ccc(S(=O)(=O)n2ccc(-c3cccc(OCc4c(F)cccc4Cl)c3)n2)cc1	n	n	n
CCOc1ccc(-c2nnn(CC(=O)NCc3ccco3)n2)cc1OCC	x	-100	n
O=C(COC(=O)Cc1ccsc1)NCC1CCCCC1	n	-89.7	n
COc1ccccc1-c1nnc2sc(COc3ccc(Cl)cc3Cl)nn12	n	n	n
CC(C)[C@@H](CC(=O)N[C@@H]1CCCC[C@H]1C(=O)N[C@H](CC(=O)N[C@@H](CCC(=O)O)CC(=O)O)Cc1c[nH]c2ccccc12)NC(=O)C[C@H](CO)NC(=O)[C@@H]1CCCC[C@H]1N	x	x	n
Cc1[nH]c(C)c(CN(C)C)c1CN(C)C	n[11.4 µM]	x	n[11.4 µM]
Nc1ncnc2c1[nH]c(=O)n2C1CC(O)C(CO)O1 (centres undefined)	n	x	n
CCC/C=C(\CCC)C(NS(=O)(=O)c1cccs1)c1ccc(C(=O)OC)cc1 (centres undefined)	n	x	n
CCCCCCCCCCCC1=C(O)C(=O)C=C(O)C1=O	32µM	x	8.9µM
COc1cc(/C=C2\SC(=S)N(Nc3ccccc3)C2=O)ccc1O	x	n	n
CCCCNC(C(=O)Nc1ccc([N+](=O)[O-])cc1Br)c1ccccc1 (centres undefined)	x	-118.2	n
CNC(=O)Oc1ccc2c(c1)[C@@]1(C)CCN(C)C1N2C (some centres undefined)	n	x	n
SMILES	15-hLO-2 inh	PNC assembly inh	12-hLO inh
COc1ccc2[nH]cc(CCNc3ncnc4ccc(-c5c(C)noc5C)cc34)c2c1	n	x	x
COCCNc1ncnc2ccc(-c3c(C)noc3C)cc12	n	x	x
O=C(Nc1cccnc1)c1c(F)c(F)c(F)c(F)c1F	n	-107	n
O=C(/C=C/c1c(F)cccc1Cl)Nc1ncccn1	x	n	n
CCOc1cc(NC(=S)Nc2ccccc2)c(OCC)cc1NC(=O)c1ccc(OC)cc1	25µM	u	n
COc1ccc2c(CCNC(=O)CN3C(=O)c4ccccc4C3=O)c[nH]c2c1	x	u	n
O=C(c1cccs1)N1N=C(c2ccc(O)cc2)CC1c1ccccc1 (centres undefined)	x	n	n
O=C(C1CCN(S(=O)(=O)c2cccc3cccnc23)CC1)N1CCN(c2ccccc2)CC1	n	n	n
CCOC(=O)C1CCN(S(=O)(=O)c2ccc(C)cc2)CC1	n	u	n
CC(C)C[C@@H](CC(=O)N[C@@H](CCCN)CC(=O)N[C@@H]1CCCC[C@H]1C(=O)N[C@H](CC(=O)N[C@@H](CCC(=O)O)CC(=O)O)Cc1c[nH]c2ccccc12)NC(=O)[C@@H]1CCCC[C@H]1N	x	x	n
O=C1c2ccccc2C(=O)N1Nc1ccccc1	n	-106	n
CC(C)C[C@@H](CC(=O)N[C@@H](CCC(=O)O)CC(=O)O)NC(=O)[C@@H]1CNCC[C@H]1NC(=O)C[C@H](CCCN)NC(=O)C[C@H](Cc1c[nH]c2ccccc12)NC(=O)[C@@H]1CCCC[C@H]1N	x	x	n
COc1cc(C(=O)NC2CCN(Cc3nnnn3Cc3cccs3)CC2)cc(OC)c1OC	n	n	n
O=C1C2C3C=CC(C3)C2C(=O)N1CCc1ccccc1 (centres undefined)	n	n	n
Cc1cc(N2CCN(C(=O)OC(C)(C)C)CC2)n2ncnc2n1	n	-88	n
Cn1c(=O)c2c(nc(SCC(=O)NCc3ccc4c(c3)OCO4)n2Cc2ccc(Cl)cc2)n(C)c1=O	x	-100	n
CC(C)n1cc(/C=C2/NC(=O)N(c3cccc(Cl)c3)C2=O)c2ccccc21	x	-100	n
COc1cc(N2CCCC2)c(OC)cc1/C=C(/C#N)c1ccc(Br)cc1	n	n	n
O=C(O)CCC(=O)N1CCN(c2ccccn2)CC1	n	n	n
N[C@@H](Cc1cccnn1)C(=O)O	n[11.4 µM]	x	n[11.4 µM]
CC(C)Oc1cccc(C(=O)NC(=S)Nc2ccccc2)c1	x	-101	u
O=C(O)/C=C(\CC(=O)O)C(=O)O	n[11.4 µM]	x	n[11.4 µM]
COc1ccc(OCc2nnnn2-c2ccccc2)cc1	n[11.4 µM]	-93	n
CC12CCC(c3n[nH]c(=S)nc31)C2(C)C (centres undefined)	x	-113	n
CCOC(=O)c1cc(-c2ccccc2)n(CCC(=O)O)c1C	n	n	n
SMILES	15-hLO-2 inh	PNC assembly inh	12-hLO inh
CC(C)(C)C(=O)N1CCN(c2ccc(Cl)cc2[N+](=O)[O-])CC1	x	n	n
O=C1CSC2=NCN(c3ccc4c(c3)OCO4)CN12	n	n	n
CCOC(=O)N1CCN(c2cc(C)nc3nc(C)nn23)CC1	x	u	n
Cc1nc(NCCO)c2nnn(Cc3ccccc3F)c2n1	n	-93	n
CC1(C)C(=O)CC[C@@]2(C)C1CC(O)[C@@]1(C)C3=CC(=O)OC(c4ccoc4)[C@]3(C)CCC21 (some centres undefined)	n	x	n
COc1ccccc1OCc1ccc(C(=O)NCc2ccco2)o1	n[11.4 µM]	-86	n
c1ccc2c(c1)CCC[C@H]2C1=NCCN1	n	x	n
Clc1ccc(CN2CCCN(Cc3ccc(Cl)cc3)C2c2cc3ccccc3c3ccccc23)cc1	n[11.4 µM]	x	n[11.4 µM]
Cc1ncc([N+](=O)[O-])n1C[C@H](O)CCl	n	x	n
COC(=O)N1CCC2(CC1)CCN(c1cccc(-c3ccccc3)c1)CC2	n	x	n
C[C@@H](C[C@H](N)C(=O)O)C(=O)O	n[11.4 µM]	x	n[11.4 µM]
O=C(O)C1CCCN(S(=O)(=O)c2cccs2)C1 (centres undefined)	x	-100	n
Cc1onc(-c2ccccc2)c1C(=O)NC(=S)NNC(=O)c1ccc(O)cc1O	x	n	n
CCCC(NC(C)C(=O)N1C(C(=O)O)CC2CCCCC21)C(=O)OCC (centres undefined)	n	x	n
O=C(Cn1[nH]c(=O)c2ccccc2c1=O)OCC(=O)N1CCCc2ccccc21	n	-97	n
COc1ccc(CCNS(=O)(=O)c2ccc(C3CNC(=O)C3)cc2)cc1OC (centres undefined)	x	-119	n

Screens (PubChem BioAssay)
